Bioassay records (PubChem BioAssay)
Most compounds without a hit are left out; they make up all but 21% or so of the library.
Pf growth 96h = P. falciparum growth inhibition at 96 hours; 320,000 compounds, 6.9% hits; AID 504834; P. falciparum luciferase reporter growth, 96 h; Potency, µM (doses to about 28.7 µM), for inactives: at the highest dose activity change, negative = inhibition, actives largely listed as inhibitors; further: potency means the concentration at half of the fitted maximal effect; on the % scale 0 is the no-effect control and ±100 the full control effect
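Compounds incubated with erythrocytes infected by luciferase-expressing P. falciparum (2% hematocrit, 0.05% parasitemia final) for 96 hours, 37 C in 5% CO2. Growth inhibition scored as decreased luciferase luminescence.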
Shiga toxin inh = inhibitors of Shiga toxin in Vero cells; Vero cells, Shiga toxin protein synthesis inhibition reporter; inhibition, % at 38.7 µM; 290,000 compounds, 9.2% hits; AID 2315; in the data active means inhibition mostly above about 28%, no sharp cut-off; inactive means mostly below about 43%; further: 0% is about no effect
Cycloheximide cs = counter-screen hit for Shiga toxin inhibitors, cycloheximide. cell reporter, cycloheximide protein synthesis inhibition counterscreen. max response, %. 300,000 compounds, 12% hits; in the data active means max response mostly above about 13%, no sharp cut-off; inactive means mostly below about 14%; further: read at 38.3 µM for the half of the compounds with a filed dose; 0% is about no effect
Pf growth 48h = P. falciparum growth inhibition at 48 hours (one generation); P. falciparum luciferase growth in erythrocytes, 48 h; Potency, µM (doses to about 28.7 µM), inactives show at the top dose activity change, negative = inhibition, hits mostly inhibitors; 310,000 compounds, 5.9% hits; AID 504832; further: potency means the concentration at half of the fitted maximal effect; on the % scale 0 is the no-effect control and ±100 the full control effect
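In quantitative HTS format, infected erythrocytes bearing luciferase-reporter parasites were treated for a single generation at 37 C. Luminescence after adding detection reagent served as the growth measure.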
Active calls of the source: *. Unless noted, the call rests on the fitted dose curve; in most records, active means well fitted inhibition curve with a large enough effect; inconclusive means small, poorly fitted or top-dose-only effect, or another doubt; inactive means no such curve, though single readings can be large or run the other way.

How did CCOC(=S)SCc1cn2ccc(C)cc2n1 do in these assays?
Pf growth 96h: inconclusive; Shiga toxin inh: 12; Cycloheximide cs: 34*; Pf growth 48h: -17%

Results for CCOc1ccc(CCNC(=O)c2cc(=O)[nH]c3ccc(S(=O)(=O)N(CC)CC)cc23)cc1OCC ?
Pf growth 96h: inconclusive; Shiga toxin inh: 4; Cycloheximide cs: -1; Pf growth 48h: 15µM*

What do the screens show for `Cc1nc(C)c(CC(=O)N2CCc3c([nH]c4ccccc34)C2c2ccccn2)s1` (stereo not drawn)?
Pf growth 96h: 10µM*; Shiga toxin inh: -2; Cycloheximide cs: -3; Pf growth 48h: inconclusive

How did Cc1ccc(N(C(=O)c2snc(C(N)=O)c2N)C(C(=O)NC2CCCC2)c2ccc(C)o2)cc1 (stereo not drawn) do in these assays?
Pf growth 96h: inconclusive; Shiga toxin inh: 6; Cycloheximide cs: -7; Pf growth 48h: 10µM*

How did CC1=Nc2cc(C(=O)O)ccc2Sc2c(C)ccc(C)c21 do in these assays?
Pf growth 96h: inconclusive; Shiga toxin inh: 3; Cycloheximide cs: 9; Pf growth 48h: 13%

Results for O=C(c1ccco1)N1CCN(C(=O)c2ccccc2NS(=O)(=O)c2ccc(F)cc2)CC1 ?
Pf growth 96h: 0%; Shiga toxin inh: -3; Cycloheximide cs: 13; Pf growth 48h: -37%

What do the screens show for `C=C1CC[C@H](O)C/C1=C/C=C1\CCC[C@]2(C)[C@@H]([C@H](C)CCCC(C)C)CC[C@@H]12`?
Pf growth 96h: 3%; Shiga toxin inh: 89*; Cycloheximide cs: 34*; Pf growth 48h: 30%

How did O=C(O)c1cc(-c2ccc(Cl)s2)nc2ccccc12 do in these assays?
Pf growth 96h: 27%; Shiga toxin inh: 54*; Cycloheximide cs: 14; Pf growth 48h: 3%

How did O=C(Cc1ccc(Cl)cc1)N/N=C1\CCCc2ccccc21 do in these assays?
Pf growth 96h: 60%; Shiga toxin inh: 29; Cycloheximide cs: -4; Pf growth 48h: -3%

Results for CCOCC(=O)Nc1ccc(S(=O)(=O)N2CCOCC2)cc1 ?
Shiga toxin inh: -6; Cycloheximide cs: -1; Pf growth 48h: 3%

How did N=c1sccn1CC(=O)Nc1cccc(S(=O)(=O)N2CCCCCC2)c1 do in these assays?
Pf growth 96h: inconclusive; Shiga toxin inh: -2; Cycloheximide cs: -1; Pf growth 48h: -15%

How did COCCNC(=O)c1ccc(S(=O)(=O)N2CCCc3ccccc32)cc1 do in these assays?
Pf growth 96h: 3%; Shiga toxin inh: 74*; Cycloheximide cs: 29*; Pf growth 48h: 5%

How did Cc1[nH]c(C)c(S(=O)(=O)N2CCCCC2)c1C(=O)N1CCCCC1 do in these assays?
Pf growth 96h: -6%; Shiga toxin inh: 2; Cycloheximide cs: 13; Pf growth 48h: 10%

What do the screens show for `O=Cc1ccc2ccc3cccnc3c2n1`?
Pf growth 96h: inconclusive; Shiga toxin inh: 34; Cycloheximide cs: 12; Pf growth 48h: -18%

Results for CC(C)c1cc(CN2CCN(CCC#N)CC2)cc(C(C)C)c1O ?
Pf growth 96h: inconclusive; Shiga toxin inh: -18; Cycloheximide cs: -2; Pf growth 48h: 2.3µM*

What do the screens show for `CC(C)N(CCCNC(=O)Cn1c(=O)c2cccn2c2ccc(F)cc21)Cc1ccccc1`?
Pf growth 96h: inconclusive; Shiga toxin inh: -4; Cycloheximide cs: -4; Pf growth 48h: inconclusive

How did CCOC(=O)C1=C(C)NC2=C(C(=O)CCC2)C1c1cccs1 (stereo not drawn) do in these assays?
Pf growth 96h: inconclusive; Shiga toxin inh: -19; Cycloheximide cs: 1; Pf growth 48h: -19%

Results for COc1cc2[nH]c(C(=O)N3CCc4ccccc43)cc2c(OC)c1OC ?
Pf growth 96h: 39%; Shiga toxin inh: 47*; Cycloheximide cs: 30*; Pf growth 48h: 22%

How did CCOC(=O)c1c(C=O)c(C)n(Cc2ccc(Cl)cc2)c1C do in these assays?
Pf growth 96h: inconclusive; Shiga toxin inh: -14; Cycloheximide cs: 6; Pf growth 48h: 1.9µM*

Results for OC(CN1CCN(C(c2ccccc2)c2ccccc2)CC1)c1ccccc1 (stereo not drawn) ?
Pf growth 96h: inconclusive; Shiga toxin inh: -7; Cycloheximide cs: -1; Pf growth 48h: 9.3µM*

How did CC1=C(C(=O)OC(C)C)C(c2cccc([N+](=O)[O-])c2)n2c(cc(=O)[nH]c2=S)N1 (stereo not drawn) do in these assays?
Pf growth 96h: -1%; Shiga toxin inh: 11; Cycloheximide cs: 0; Pf growth 48h: 12%

What do the screens show for `O=C(c1ccco1)N1CCN(CC(O)Cn2c3ccccc3c3ccccc32)CC1` (stereo not drawn)?
Pf growth 96h: inconclusive; Shiga toxin inh: 25; Cycloheximide cs: 9

What do the screens show for `O=C1/C(=C/N(C(=O)c2ccco2)c2ccc(Br)cc2)Sc2ccccc21`?
Pf growth 96h: -23%; Shiga toxin inh: 0; Cycloheximide cs: 37*; Pf growth 48h: 75%

How did CCOc1ccc(OCCC(=O)OCC(=O)Nc2ccc(Cl)cn2)cc1 do in these assays?
Pf growth 96h: 30%; Pf growth 48h: -1%

How did Cc1ccc(NC(=O)CSCc2cc(=O)n3ccsc3n2)c(C)c1 do in these assays?
Pf growth 96h: 28%; Shiga toxin inh: -11; Cycloheximide cs: -2; Pf growth 48h: 14%

What do the screens show for `Cc1ccc(C)c2[nH]c(=O)c(C(c3nnnn3Cc3ccccc3)N3CCc4ccccc4C3)cc12` (stereo not drawn)?
Shiga toxin inh: -30; Cycloheximide cs: -6; Pf growth 48h: 10µM*

Results for Cc1ccc(C(=O)OCC(=O)NN2C(=O)NC3(CCC(C)CC3)C2=O)cc1 (stereo not drawn) ?
Pf growth 96h: 18%; Pf growth 48h: inconclusive

What do the screens show for `CC1CCN(C(=O)CSc2ccc(-c3cccnc3)nn2)CC1`?
Pf growth 96h: -6%; Shiga toxin inh: -1; Cycloheximide cs: 2; Pf growth 48h: -4%

Results for CCN(CC)S(=O)(=O)c1ccc(-c2nnc(SCC(=O)N3CCOCC3)o2)cc1 ?
Pf growth 96h: 8.3µM*; Shiga toxin inh: -6; Cycloheximide cs: 1; Pf growth 48h: inconclusive

Results for COc1ccc(NC(=O)CCCSc2ccccc2)cc1 ?
Pf growth 96h: 75%; Shiga toxin inh: 28; Cycloheximide cs: 24*; Pf growth 48h: 58%

Results for O=C1C(=O)N(CCN2CCOCC2)C(c2ccccc2)/C1=C(\O)c1ccc2c(c1)OCCO2 (stereo not drawn) ?
Pf growth 96h: -21%; Shiga toxin inh: 23*; Cycloheximide cs: 36*; Pf growth 48h: 5%

What do the screens show for `C=CCN1C(=O)/C(=C/c2ccc(-c3ccc(F)cc3)o2)SC1=S`?
Pf growth 96h: 57%; Shiga toxin inh: 5; Cycloheximide cs: 5; Pf growth 48h: 45%

How did CCOC(=O)C1CCN(c2cc3c(cc2NC(=O)c2ccc(OC)c(OC)c2)n(C)c(=O)n3C)CC1 do in these assays?
Pf growth 96h: inconclusive; Shiga toxin inh: -5; Cycloheximide cs: 2; Pf growth 48h: 8.3µM*

What do the screens show for `CC1CCN(S(=O)(=O)c2cccc(C(=O)NCc3cccs3)c2)CC1`?
Pf growth 96h: 1%; Shiga toxin inh: -7; Cycloheximide cs: -2; Pf growth 48h: 0%

How did CN(CC(=O)Nc1ccc2c(c1)OCCO2)S(=O)(=O)c1ccc(Br)s1 do in these assays?
Pf growth 96h: 13µM*; Shiga toxin inh: 3; Cycloheximide cs: 25*

What do the screens show for `N/C(=N\OC(=O)c1cc(Cl)ccc1Cl)c1cccnc1`?
Pf growth 96h: inconclusive; Shiga toxin inh: 56; Cycloheximide cs: 34*
